The values below come from PubChem BioAssay.

Test [1] can be described thus: inhibitors of TNFa-induced NFkB p65 translocation, primary screen, imaging, HUVEC, MLSMR starter and 10KST1 sets (AID 438).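 For inhibition: signal is the nuclear over cytoplasmic p65 intensity ratio per well.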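 Note: compound added about 3h40 before a 20 min TNFalpha stimulation.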 The settings on record: HUVEC TNFa-induced p65 nuclear translocation; cell count: measured here: nuclei count (cytotoxicity indicator), at 2.08 µM; inhibition: at 2 µM, stronger effect = higher value, 0% TNFa-plus-vehicle, 100% no-TNFa wells.
Test [2] is described as follows: inhibitors of mutant huntingtin aggregation, primary screen, imaging, exon1htt(103Q)mCFP cells, high-content imaging (AID 483;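 active = visual image review flags a hit and inhibition of aggregation exceeds 20%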;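 note: compound exposure lasted 3 days before fixation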;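 for nuclei count: percent of the per-plate median nuclei count of sample wells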). The settings on record: exon1htt(103Q)mCFP cell line, aggregate imaging, at 2 µM; inhibition of aggregation: stronger effect = higher value; nuclei count: measured here: cell count, toxicity.
Test [3] is described as follows: inhibitors of E-selectin induction by TNFa, primary screen, imaging, HUVEC, immunofluorescence, MLSMR starter and 10KST1 sets (AID 487;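 active = visually confirmed hit in the image check and inhibition above 20%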;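 for inhibition: signal is fraction of cell area covered by stained E-selectin grains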;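 for nuclei count: 100% = median nuclei count of all wells on the same plate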). The note with it: HUVEC TNFalpha-induced E-selectin immunofluorescence imaging, at 2 µM; inhibition: stronger effect = higher value; nuclei count: measured here: cell number, toxicity.
Test [4] addresses Voltage-gated potassium channel subunit beta-2 (Rattus norvegicus) (UniProt P62483). In words: KvBeta enzyme negative modulators, primary screen, biochemical, NADPH fluorescence (AID 622;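 active = fluorescence slope higher than the sample average by over 3 SD, cut at about -0.22 in these data, passing the limit was not always enough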;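 note: slope of raw intensity against log time taken from 70 to 1610 s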). The note with it: recombinant KvBeta, 4-cyanobenzaldehyde reduction, at 10 µM, stronger effect = higher value.
Test [5] shares this target. In words: KvBeta positive modulators, primary screen, biochemical, NADPH fluorescence (AID 623;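 active = NADPH fluorescence slope more negative than the mean of all samples by about 3 SD, 99.7% confidence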;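 note: fluorescence intensity change per second fitted from 20 to 320 s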). The note with it: Recombinant KvBeta, NADPH fluorescence decrease slope, 10 min; at 10 µM; stronger effect = lower value.
In test [6] the target is Alpha-2C adrenergic receptor (Homo sapiens) (UniProt P18825). In words: modulators of alpha2C/GIRK thallium flux, primary screen, cell-based, HEK293 alpha2C/GIRK1/2 (AID 624;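 active = fluorescence slope after compound addition differing from the mean of all screened samples at 99.7% confidence, in either direction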;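 note: slope of fluorescence ratio to pre-addition baseline per second over 15 to 24 s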). The settings on record: thallium flux BTC fluorescence, at 10 µM, actives lie on both sides.
Sequence of Alpha-2C adrenergic receptor (Homo sapiens) (P18825 whole entry, looked up): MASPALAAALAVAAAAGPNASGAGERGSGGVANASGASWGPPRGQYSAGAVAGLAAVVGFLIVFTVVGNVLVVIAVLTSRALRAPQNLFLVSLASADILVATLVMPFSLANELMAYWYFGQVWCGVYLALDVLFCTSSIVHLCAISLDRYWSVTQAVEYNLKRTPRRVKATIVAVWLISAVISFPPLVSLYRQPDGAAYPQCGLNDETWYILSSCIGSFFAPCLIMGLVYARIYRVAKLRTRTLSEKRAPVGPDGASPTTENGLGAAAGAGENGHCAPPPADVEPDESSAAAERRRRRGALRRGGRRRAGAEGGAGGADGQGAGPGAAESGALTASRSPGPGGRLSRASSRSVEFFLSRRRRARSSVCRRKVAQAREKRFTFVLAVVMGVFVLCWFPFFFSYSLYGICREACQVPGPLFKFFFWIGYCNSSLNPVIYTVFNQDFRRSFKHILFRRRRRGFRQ
The nature of test [7]: inhibitors of Sendai virus-induced IRF3 signaling, primary screen, TLR/RLR signaling modifier project, cell-based, Sendai virus stimulus, luciferase, 10K MLSCN set (AID 602276;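 active = inhibition at or above 50% at 10 µM; inactive = inhibition below 50%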;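 note: firefly luciferase from ISG56 promoter only with Renilla not read in this screen; 0% = Sendai virus plus DMSO and 100% = medium plus DMSO without virus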). The settings on record: HEK293 RL24 IRF3 luciferase reporter, at 10 µM, stronger effect = higher value. For orientation: A reporter such as luciferase makes a cellular process visible.
Test [8] is described as follows: inhibitors of poly I:C-induced TLR3 signaling, primary screen, cell-based, poly I:C stimulus, luciferase, 10K MLSCN set (AID 602277;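 active = inhibition of the reporter signal at or above 50%; inactive = inhibition below 50%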). The note with it: HEK293-TLR3 RL24 IRF3 luciferase reporter, at 10 µM, stronger effect = higher value.

SMILES strings stand for the structures. Calls of active or inactive are those of the source.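 Rule for the calls, unless noted: active = inhibition above 20% together with a positive visual image hit; inconclusive = visual image hit but inhibition not above 20%; inactive = no visual image hit.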

Sequence of Voltage-gated potassium channel subunit beta-2 (Rattus norvegicus) (P62483 whole entry, looked up): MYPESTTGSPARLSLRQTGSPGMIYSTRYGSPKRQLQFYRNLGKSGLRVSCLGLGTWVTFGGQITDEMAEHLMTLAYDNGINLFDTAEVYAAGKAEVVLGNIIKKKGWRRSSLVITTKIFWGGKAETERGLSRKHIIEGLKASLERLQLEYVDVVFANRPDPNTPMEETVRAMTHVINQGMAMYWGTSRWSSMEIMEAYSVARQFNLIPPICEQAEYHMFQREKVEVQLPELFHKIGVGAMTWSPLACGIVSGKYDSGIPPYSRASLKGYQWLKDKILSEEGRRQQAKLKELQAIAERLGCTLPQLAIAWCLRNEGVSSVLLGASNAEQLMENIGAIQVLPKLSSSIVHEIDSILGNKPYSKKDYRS

For `O=C(COC(=O)c1ccccc1O)Nc1ccc(OC(F)F)cc1`, the cell count in test [1] turned out to be 674. The inhibition (usually the relative decrease from the control value, in per cent) in test [1] is 5.1% (inactive); in test [3], -64.8% (inactive); in test [7], -13.8% (inactive); in test [8], -42.2% (inactive). In test [2], the inhibition of aggregation is -8.4% (inactive). Also, the nuclei count was 103% in test [2] and 136% in test [3]. Moreover, in test [4], the fluorescence slope was -0.543 (inactive). Also, the NADPH fluorescence slope in test [5] was 7.7e-06 (inactive). In test [6], the slope was 0.00583 (inactive).

Regarding `Cc1nnc(SCC(=O)N2CCC(C(=O)Nc3nccs3)CC2)n1Cc1ccccc1`, the cell count in test [1] was 405. For the same compound, the inhibition is 6.1% (inactive) in test [1], 10.2% (inactive) in test [3], 18.3% (inactive) in test [7] and 17% (inactive) in test [8]. The inhibition of aggregation in test [2] was 8.5% (inactive). Also, the values for the nuclei count in test [2] and in test [3] were 104% and 100%, respectively. Moreover, the fluorescence slope in test [4] was -0.604 (inactive). Moreover, the NADPH fluorescence slope in test [5] was -4.4e-05 (inactive). In addition, in test [6], the slope is 0.00447 (inactive).

`COC(=O)c1ccc(-c2nn(C)c(=O)c3ccccc23)cc1`: in test [1], the cell count came to 493. In addition, the inhibition in test [1] was -5.5% (inactive); in test [3], -13.3% (inactive); in test [7], 8.98% (inactive); in test [8], 29.2% (inactive). Further, in test [2], the inhibition of aggregation is -11.1% (inactive). Further, the nuclei count in test [2] was found to be 76.7%; in test [3], 97.9%. In test [4], the fluorescence slope was -0.55 (inactive). The NADPH fluorescence slope in test [5] was -3e-05 (inactive). For the same compound, the slope in test [6] was 0.00686 (inactive).

Consider `O=C(OCC(=O)N1CCc2ccccc21)C1=COCCO1`, for which the cell count in test [1] was found to be 341. The inhibition in test [1] is -3.1% (inactive); in test [3], -37% (inactive); in test [7], -12.3% (inactive); in test [8] it was -46.6% (inactive). Moreover, the inhibition of aggregation in test [2] is 8.9% (inactive). For the same compound, the results for the nuclei count in test [2] and in test [3] were 86.5% and 113%, respectively. The fluorescence slope in test [4] is -0.633 (inactive). Also, in test [5], the NADPH fluorescence slope was -7.8e-06 (inactive). Moreover, the slope in test [6] is 0.00715 (inactive).

As for `COc1ccc(-c2nnc(-c3ccc(N)cc3)o2)cc1`, the cell count in test [1] was found to be 332. For the same compound, the inhibition in test [1] was 5.5% (inactive); in test [3], -145% (inactive); in test [7] it was -34.1% (inactive); in test [8] it was -82.2% (inactive). In test [2], the inhibition of aggregation was 9.6% (inactive). The values for the nuclei count in test [2] and in test [3] were 111% and 124%, respectively. For the same compound, in test [4], the fluorescence slope is -0.0553 (active). In test [5], the NADPH fluorescence slope is -2.2e-05 (inactive). Besides, the slope in test [6] is 0.00409 (inactive).

Turning to `Cc1ccc2c(c1)N(CC(=O)N1CCCCC1c1cccnc1)C(=O)CO2` (centres undefined), the cell count in test [1] stood at 442. In addition, the inhibition in test [1] is 2.2% (inactive); in test [3], -48.3% (inactive); in test [7], -2.12% (inactive); in test [8] it was 17.4% (inactive). Further, in test [2], the inhibition of aggregation was 4.1% (inactive). In addition, the nuclei count in test [2] and in test [3] was 104% each time. In test [4], the fluorescence slope is -0.345 (inactive). In addition, the NADPH fluorescence slope in test [5] was -6.9e-05 (inactive). Further, in test [6], the slope was 0.0057 (inactive).

In the case of `Cc1ccc(S(=O)(=O)C(C#N)c2nc3ccccc3nc2N2CCCCC2)cc1` (centres undefined), in test [1], the cell count worked out at 273. In addition, the inhibition in test [1] is 10.9% (inactive); in test [3], -0.3% (inactive); in test [7] it was 11.2% (inactive); in test [8], 22.6% (inactive). The inhibition of aggregation in test [2] was 8.3% (inactive). The nuclei count in test [2] was found to be 98.6%; in test [3] it was 103%. Further, in test [4], the fluorescence slope is -0.364 (inactive). In test [5], the NADPH fluorescence slope was 2e-06 (inactive). In addition, in test [6], the slope was 0.00764 (inactive).

`COc1cccc(NC(=O)c2nc3nc(C)cc(C(F)F)n3n2)c1`: the cell count in test [1] turned out to be 641. The inhibition in test [1] is -2.9% (inactive); in test [3], -34.9% (inactive); in test [7], 3.8% (inactive); in test [8] it was 4.85% (inactive). The inhibition of aggregation in test [2] is 1.9% (inactive). In addition, the nuclei count in test [2] is 68.8%; in test [3] it was 96.6%. Besides, the fluorescence slope in test [4] was -0.567 (inactive). For the same compound, the NADPH fluorescence slope in test [5] was -5.2e-05 (inactive). Further, in test [6], the slope is 0.00736 (inactive).

On to `COc1ccc(N2CCN(C(c3cccs3)c3nnnn3C3CCCC3)CC2)cc1` (centres undefined), for which the cell count in test [1] came to 219. Also, the inhibition was 12.7% (inactive) in test [1], -10.3% (inactive) in test [3], 1.77% (inactive) in test [7] and 11.1% (inactive) in test [8]. Also, the inhibition of aggregation in test [2] is 1.6% (inactive). For the same compound, the nuclei count in test [2] turned out to be 104%; in test [3] it was 88.2%. The fluorescence slope in test [4] was -0.614 (inactive). Moreover, in test [5], the NADPH fluorescence slope is -1.5e-08 (inactive). Besides, in test [6], the slope is 0.00587 (inactive).

`COc1ccc(Cl)c(NCCC(=O)O)c1`: the cell count in test [1] was determined as 632. Besides, the inhibition in test [1] is -4.2% (inactive); in test [3], -96.7% (inactive); in test [7] it was -8.17% (inactive); in test [8], -4.52% (inactive). Besides, the inhibition of aggregation in test [2] is 2.2% (inactive). The figures for the nuclei count in test [2] and in test [3] were 110% and 130%, respectively. The fluorescence slope in test [4] was -0.453 (inactive). Further, in test [5], the NADPH fluorescence slope is -0.000352 (inactive). In test [6], the slope was 0.00574 (inactive).

For `O=C(Nc1nccs1)c1ccc(COc2ccccc2Br)o1`, the cell count in test [1] came to 694. Further, the inhibition was -14.6% (inactive) in test [1], -85.8% (inactive) in test [3], 21.2% (inactive) in test [7] and -63.2% (inactive) in test [8]. Further, the inhibition of aggregation in test [2] was -27.8% (inactive). Also, the nuclei count in test [2] stood at 111%; in test [3] it was 118%. In addition, in test [4], the fluorescence slope is -0.487 (inactive). The NADPH fluorescence slope in test [5] is -5.4e-05 (inactive). For the same compound, in test [6], the slope is 0.00542 (inactive).

As to `COc1ccccc1N1CCN(C(=O)CN(Cc2ccc(Cl)cc2)S(C)(=O)=O)CC1`, in test [1], the cell count amounted to 458. In addition, the inhibition was -7.3% (inactive) in test [1], -130% (inactive) in test [3], 17.3% (inactive) in test [7] and 24.8% (inactive) in test [8]. In test [2], the inhibition of aggregation was -18.6% (inactive). Moreover, the nuclei count in test [2] amounted to 112%; in test [3], 174%. Besides, in test [4], the fluorescence slope is -0.49 (inactive). Further, the NADPH fluorescence slope in test [5] is 7.6e-06 (inactive). Further, the slope in test [6] is 0.00623 (inactive).

With `CC(=O)N1CCc2cc(Br)cc(S(=O)(=O)NCCCN3CCCC(C)C3)c21` (centres undefined), the cell count in test [1] stood at 379. The inhibition in test [1] is 0.3% (inactive); in test [3], -170% (inactive); in test [7] it was -7.41% (inactive); in test [8] it was 12.2% (inactive). Besides, the inhibition of aggregation in test [2] is -1.8% (inactive). For the same compound, the nuclei count in test [2] was found to be 104%; in test [3] it was 96%. In test [4], the fluorescence slope is -0.47 (inactive). In addition, in test [5], the NADPH fluorescence slope was 1.8e-05 (inactive). In addition, the slope in test [6] was 0.00613 (inactive).

On to `O=C(CNC(=O)c1ccccc1C(=O)O)c1ccccc1`, for which the cell count in test [1] is 653. Besides, the inhibition in test [1] was 1.8% (inactive); in test [3], -147% (inactive); in test [7] it was -17.6% (inactive); in test [8], -49% (inactive). Also, the inhibition of aggregation in test [2] was 9.6% (inactive). For the same compound, the figures for the nuclei count in test [2] and in test [3] were 105% and 124%, respectively. In addition, the fluorescence slope in test [4] was -0.42 (inactive). For the same compound, in test [5], the NADPH fluorescence slope is 1.4e-05 (inactive). In test [6], the slope is 0.00616 (inactive).
